Assay outcomes: PubChem BioAssay, several laboratories
This is a sample that favours compounds with a hit; in the whole collection about 3.4% have one here.
MEKK2 mut-MEK5 – MEK5 binding signal on mutant MEKK2 PB1, primary screen, biochemical, multiplex bead flow cytometry, Alexa488-MEK5 | percent response, % at 10 µM | 290,000 tested, 0.35% active | Alexa488-MEK5 binding to MEKK2 mutant | AID 1530, 2009; in the data active = percent response above about 24%, passing the limit was not always enough
ANO1 activ – TMEM16A chloride channel activators or potentiators, primary screen, cell-based, HTS; Anoctamin-1 (Mus musculus), Q8BHY3; B-score at 10 µM; 340,000 tested, 0.3% active; HEK293 TMEM16A/YFP-H148Q/I152L, iodide quench fluorescence; hits give low values;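 active = fluorescence-ratio B-score plate-corrected deviation score at least 3 library SD below zero, with starting fluorescence score within 5 deviations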;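 also: channel opened by trigger with iodide after compound preincubation; score built on the fluorescence ratio of max minus min over baseline; more negative score means more quench and so TMEM16A activation or potentiation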
Target sequence (Q8BHY3 whole entry, looked up): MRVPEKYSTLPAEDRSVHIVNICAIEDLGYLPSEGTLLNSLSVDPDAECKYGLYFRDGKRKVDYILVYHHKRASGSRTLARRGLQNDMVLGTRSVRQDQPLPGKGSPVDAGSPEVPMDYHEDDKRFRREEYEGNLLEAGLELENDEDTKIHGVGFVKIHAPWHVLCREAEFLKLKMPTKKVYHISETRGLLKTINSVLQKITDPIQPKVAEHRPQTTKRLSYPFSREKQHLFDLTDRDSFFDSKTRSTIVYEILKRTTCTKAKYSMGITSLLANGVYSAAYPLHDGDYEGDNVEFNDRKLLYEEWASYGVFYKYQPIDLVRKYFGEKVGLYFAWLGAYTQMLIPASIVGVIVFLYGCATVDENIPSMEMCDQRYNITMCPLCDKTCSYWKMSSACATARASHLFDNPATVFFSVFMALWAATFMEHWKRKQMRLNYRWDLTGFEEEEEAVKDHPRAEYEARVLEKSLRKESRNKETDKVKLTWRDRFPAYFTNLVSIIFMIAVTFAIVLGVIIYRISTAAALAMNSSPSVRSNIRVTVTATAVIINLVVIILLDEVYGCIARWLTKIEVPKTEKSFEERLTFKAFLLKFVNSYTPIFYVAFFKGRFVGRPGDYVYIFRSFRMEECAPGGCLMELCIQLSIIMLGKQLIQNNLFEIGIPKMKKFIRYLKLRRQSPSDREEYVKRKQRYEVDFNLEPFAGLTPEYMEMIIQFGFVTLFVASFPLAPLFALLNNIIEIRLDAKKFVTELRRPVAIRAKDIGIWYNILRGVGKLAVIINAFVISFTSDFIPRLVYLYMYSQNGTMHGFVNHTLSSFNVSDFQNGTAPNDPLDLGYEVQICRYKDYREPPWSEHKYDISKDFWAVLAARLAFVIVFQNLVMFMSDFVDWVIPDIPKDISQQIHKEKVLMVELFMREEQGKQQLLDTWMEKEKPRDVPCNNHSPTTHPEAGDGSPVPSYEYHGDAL
ANO1 block – TMEM16A chloride channel inhibitors, primary screen, cell-based, HTS; normalized B-score (activity score, 25-100; higher = stronger inhibition) at 10 µM; HEK293 TMEM16A/YFP iodide influx fluorescence, ionomycin; AID 588511, 2011; Anoctamin-1 (Mus musculus), Q8BHY3; 310,000 tested, 1.2% active;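 active = ratio plate-corrected score three or more library SD toward inhibition, starting fluorescence score within five deviations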;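 also: score derived from kinetic fluorescence span divided by baseline fluorescence per well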
MEKK3 PB1 HTS – modulators of MEKK3-MEK5 PB1 binding, primary screen, biochemical, wildtype MEKK3, multiplex bead flow cytometry, Alexa488-MEK5 | Mitogen-activated protein kinase kinase kinase 3 (Homo sapiens), Q99759 | bead-based flow cytometry, Alexa488-MEK5 binding to MEKK3; actives lie on both sides; 0 = blocked by unlabeled MEK5, 100 = vehicle | binding response (% of control), % at 10 µM | 290,000 tested, 1.4% active | AID 1529, 2009;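 active = binding response more than 3 SD above or below the average of its plate-row segment, actives on both sides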;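 also: Alexa488 bead fluorescence after subtracting the streptavidin-only scavenger bead signal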
MEKK2wt PB1 HTS – modulators of MEK5 binding to wildtype MEKK2, primary screen, biochemical, multiplex bead flow cytometry, Alexa488-MEK5 | Mitogen-activated protein kinase kinase kinase 2 (Homo sapiens), Q9Y2U5 | Alexa488-MEK5 binding to MEKK2 WT; actives lie on both sides | binding response (% of control), % at 10 µM | 290,000 tested, 1.1% active | AID 1531, 2009; in the data active = binding response below about 67% or above about 130%
NTR1 ag – agonists of human NTR1, primary screen, imaging, U2OS cells, beta-arrestin-GFP, high content. activation, % at 20 µM. AID 493036, 2011. NTR1-U2OS beta-arrestin-GFP spot imaging, agonist mode. Neurotensin receptor type 1 (Homo sapiens), P30989. 330,000 tested, 0.17% active;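 active = activation at or above 40% of the spot to cytoplasm intensity ratio, with at least 20 cells analyzed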
Of the large screens only hits and unclear results are named; the others gave an inactive call; ! = not confirmed by another sample; [ ] = another dose, or the depositor's remark.

Cc1cccc(NS(=O)(=O)c2ccc(C3CCCCC3)cc2)c1	ANO1 block 25
CCC1=NN(C(=O)c2ccc([N+](=O)[O-])cc2)C(O)(c2ccccc2)C1 (centres undefined)	ANO1 block 25
On1c2c(c3c4nonc4ccc31)CCCC2	ANO1 block 100 (no result: ANO1 activ)
CCCCCCCCn1c(=O)c(C(=O)OC)c(N)c2ccccc21	ANO1 block 100
CCc1ccc(-c2cc(C)no2)cc1S(=O)(=O)N1CCOc2ccccc21	none
Cc1ccc(OCc2nnc(SCc3nc4ccccc4[nH]3)n2Cc2ccco2)cc1	ANO1 block 100
CCOc1ccc(/C=N/NC(=O)c2nnn(-c3nonc3N)c2COc2ccc(F)cc2)cc1	ANO1 activ -5.79
Cc1ccc2sc(N(CCN(C)C)C(=O)c3ccc4ccccc4c3)nc2c1C	MEKK2wt PB1 HTS 161.0
CCCCCCCN1CCC(=O)N([C@H](CO)CC(C)C)CC1	none
CN1CCN(C(=O)c2ccc3c(c2)N(C)C(=O)/C(=C/c2cccc(Cl)c2)S3)CC1	MEKK2wt PB1 HTS 137
Cn1c(Oc2ccc(F)cc2)c(C=O)c2ccccc21	none
CN(C)c1ccc(/C=N/NC(=O)c2nnn(-c3nonc3N)c2COc2ccc(F)cc2)cc1	none
Cc1cc(C)cc(NC(=O)COC(=O)CCc2ccc(S(=O)(=O)N3CCOCC3)cc2)c1	none
CC(C)=CC1C(C(=O)Nc2ccc(S(=O)(=O)N3CCOCC3)cc2)C1(C)C (centres undefined)	ANO1 activ -4.88 (no result: MEKK2 mut-MEK5, MEKK3 PB1 HTS, MEKK2wt PB1 HTS)
CC(=O)Nc1ccc(S(=O)(=O)Oc2ccc3c(c2)C(C)=CC(C)(C)N3)cc1	ANO1 block 25 (no result: ANO1 activ)
COc1ccc(N2CCN(C(=O)NCc3cccc(OC)c3)CC2)cc1	none
Clc1cccc(CN2CCC(Cc3ccccc3)CC2)c1	none
O=C(CSc1nnc(CNC(=O)c2ccc(F)cc2)o1)NCc1ccc2c(c1)OCO2	none
CCOC(=O)Cc1csc(NC(=O)c2ccc3ncsc3c2)n1	none
COc1ccc(C)cc1Nc1n[n+](-c2ccccc2)c(-c2ccc(C(=O)O)cc2)s1	none
N#Cc1nc(-c2ccccc2Cl)oc1NCc1ccco1	ANO1 activ -4.7 (no result: MEKK2 mut-MEK5, MEKK3 PB1 HTS, MEKK2wt PB1 HTS)
COc1cc(Cl)c(C)cc1NC(=O)CSc1ccc(C)cc1	none
Cc1cccc(N2CCN(C(=O)COc3cc(=O)n(C)c4ccccc34)CC2)c1C	none
NC(=NCCc1c[nH]c2ccccc12)NC(=O)c1ccc(Cl)cc1	ANO1 block 100
CCOC(=O)C1=C(C)N(CCCC(=O)O)C(=O)NC1c1ccc(C(F)(F)F)cc1 (centres undefined)	none (no result: ANO1 activ, ANO1 block)
CC(NC(=S)NC1CCC(C(C)(C)C)CC1)c1ccccc1 (centres undefined)	ANO1 block 100
CCOC(=O)C1CCCN(C(=O)N2CCOCC2)C1 (centres undefined)	ANO1 block 25
Cc1ccc(S(=O)(=O)NC(=O)c2ccc(-c3ccc(C)c4ccccc34)o2)cc1	ANO1 block 25
O=C(O)COc1ccccc1/C=N/NC(=O)Cc1ccccc1	MEKK2wt PB1 HTS -12.0
Cc1cccc(N(C)C(=O)C2CCCN2S(=O)(=O)c2cccc3nsnc23)c1 (centres undefined)	none
O=c1cc(CN2CCc3ccccc32)nc2sccn12	none
CC(CCc1ccccc1)NC(=O)CNC(=O)c1cccs1 (centres undefined)	none
CCOC(=O)C1=C(c2ccccc2)NC(=O)NC1c1cccc(OC)c1OC (centres undefined)	none (no result: MEKK2 mut-MEK5, MEKK3 PB1 HTS, MEKK2wt PB1 HTS)
COc1ccc(CCNc2ncnc3c2oc2ccccc23)cc1OC	ANO1 block 100
N#CC(Sc1ccccn1)c1ccc(Cl)cc1Cl (centres undefined)	none
COc1ccc(-c2coc3cc(OC(C)=O)ccc3c2=S)cc1	none (no result: MEKK2 mut-MEK5, ANO1 block, MEKK3 PB1 HTS, MEKK2wt PB1 HTS, NTR1 ag)
Cc1ccc(S(=O)(=O)NC(=O)Nc2ccccc2)cc1	none
CCOc1ccccc1NC(=O)C(=O)NCCC1=CCCCC1	none
O=S(=O)(NC(=S)NC1CCCCC1)c1cccs1	none
c1ccc(Nc2nc(-c3ccccc3)ns2)cc1	ANO1 activ -8.9
CC(C)S(=O)(=O)C1=NSC2=NC(=O)/C(=C\c3ccc(-c4ccccc4)o3)C(=N)N21	ANO1 block 25 (no result: NTR1 ag)
COc1ccc(CCNC(=O)CNCC2CCCCC2)cc1OC	none
Oc1c(Cl)cc(Cl)cc1C1=NNC(c2ccc(Cl)cc2)C1 (centres undefined)	none (no result: ANO1 block, NTR1 ag)
COc1ccccc1NC(=O)Cc1nn(C)c(=O)c2ccccc12	ANO1 block 25
CN(C)c1cccc(C(=O)NNC(=O)/C=C/c2cccs2)c1	none (no result: MEKK2 mut-MEK5, ANO1 block, MEKK3 PB1 HTS, MEKK2wt PB1 HTS)
O=S(=O)(NC1CCCCC1N1CCCCC1)c1ccccc1 (centres undefined)	none
N/C(=N\OC(=O)c1cc(Cl)ccc1Cl)c1ccncc1	ANO1 activ -10.4
Oc1ccc(Cl)cc1C1=NNC(c2ccc(Cl)cc2)C1 (centres undefined)	MEKK3 PB1 HTS 135.0
Cc1cccc(OCC(=O)N(C)CC(=O)Nc2cccc(F)c2)c1C	none (no result: MEKK2 mut-MEK5, ANO1 block, MEKK3 PB1 HTS, MEKK2wt PB1 HTS)
COc1ccc(NC(=S)NNC(=S)Nc2cccc(C(F)(F)F)c2)cc1	ANO1 activ -6.7
O=C(C[n+]1cn(C(F)F)c2ccccc21)c1ccc(OC(F)F)cc1	none
COc1ccc(CC(=O)NNC(=O)CSc2ccc(C)cc2)cc1	ANO1 activ -7.08
Cc1ccc(S(=O)(=O)N2CCN(c3ncnc4scc(-c5ccccc5)c34)CC2)cc1	ANO1 activ -31 (no result: MEKK2 mut-MEK5, ANO1 block, MEKK3 PB1 HTS, MEKK2wt PB1 HTS)
COc1ccc(-c2csc(NC(=O)CSc3n[nH]c(C)n3)n2)cc1	ANO1 block 25
Cc1cc(S(=O)(=O)Nc2ccc3c(c2)n(C)c(=O)n3C)ccc1F	ANO1 block 100
C=CCN1C(=O)c2ccc(C(=O)N3CCN(S(=O)(=O)c4ccc(C(C)C)cc4)CC3)cc2C1=O	none (no result: MEKK2 mut-MEK5, MEKK3 PB1 HTS, MEKK2wt PB1 HTS)
Cc1csc(NC(=O)Cc2nn(C)c(=O)c3ccccc23)n1	ANO1 block 25
COc1ccccc1N1CCN(C2CCCCC2NS(=O)(=O)c2ccc(Cl)cc2)CC1 (centres undefined)	ANO1 activ -33
Cc1nn(Cc2ccc(C(=O)NC(C)(C)C)o2)c(C)c1Br	ANO1 block 25
O=S(=O)(Nc1nc2ccccc2nc1Nc1ccc2c(c1)OCCO2)c1cccs1	ANO1 block 25
CCOc1cc(C(=S)N2CCCCC2)ccc1OS(=O)(=O)c1ccc(Br)cc1	none
